Values joined by “and” are separate entries in the source; they are usually repeats but may differ in a detail not shown here. Identical values can stand only once. Results filed as inconclusive are left out. Where a call stands in place of a potency, no number is given. Active and inactive are the calls of the source. Unless noted, the call rests on the fitted dose curve; in most records, active means well fitted curve in the direction sought with a large enough effect in the repeat runs; inconclusive means weak or mixed curves; inactive means no such curve, though single readings can be large; an effect the other way counts as inactive or inconclusive.
Legend:
[1] = qHTS assay for small molecule agonists of the p53 signaling pathway (AID 651631; calls by dose curve; further: nearly all actives have a fitted effect of over 15% in size; further: potency means the concentration at half of the fitted maximal effect)
Outline: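 Testing took place in human colorectal HCT-116 cells with stable p53RE-driven beta-lactamase. After 16 h of compound exposure at 37 °C, a FRET substrate was added and fluorescence recorded 2 h later.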

[2] = qHTS assay for small molecules that induce genotoxicity in human embryonic kidney cells expressing luciferase-tagged ATAD5 (AID 651632); further: nearly all actives have a fitted effect of over 15% in size
Outline: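 Reporter cells (HEK293T) express luciferase-tagged ATAD5, a protein that accumulates after DNA damage. Treat 16 hr at 37C/5% CO2, add Amplite, wait 30 min at RT, and read luminescence.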

[3] = qHTS assay for small molecule agonists of the p53 signaling pathway - cell viability (AID 651633; calls by dose curve; further: nearly all actives have a fitted effect of over 30% in size; further: potency means the concentration at half of the fitted maximal effect)
Outline: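 p53RE-bla cells were treated with compound for 16 hours at 37 C. Cytotoxicity was then measured as CellTiter-Glo luminescence after 30 min at room temperature.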

[4] = qHTS assay for small molecules that induce genotoxicity in human embryonic kidney cells expressing luciferase-tagged ATAD5 - cell viability (AID 651634; calls by dose curve; further: nearly all actives have a fitted effect of over 25% in size; further: potency means the concentration at half of the fitted maximal effect)
Outline: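 Seeding of 2,000 HEK293T ATAD5-luciferase cells per well preceded pin-tool compound transfer. Plates sat 15.5 hr at 37C under 5% CO2, then fluorescence was read after 30 min with CellTiter-Fluor.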

[5] = qHTS assay for small molecule disruptors of the mitochondrial membrane potential - cell viability (AID 720634; calls by dose curve; further: nearly all actives have a fitted effect of over 20% in size; further: potency means the concentration at half of the fitted maximal effect)
Outline: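 Measuring cytotoxicity alongside mitochondrial potential, the screen quantified ATP by luminescence in HepG2 cells after 1 hr compound incubation and a 30 min room-temperature CellTiter-Glo step.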

[6] = qHTS assay for small molecule disruptors of the mitochondrial membrane potential (AID 720635); further: potency means the concentration at half of the fitted maximal effect
Outline: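 HepG2 cells exposed to compound 1 hr at 37C, then Mito-MPS dye 30 min. Ratio read of aggregate (540/590 nm) versus monomer (490/535 nm) fluorescence.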

[7] = qHTS assay to test for compound auto fluorescence at 590 nm (red) in HepG2 cells (AID 720674)
Outline: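 Seeding: 2,000 HepG2 cells/well, MEM/10% FBS, overnight 37 C. Dosing: compound vs DMSO. Incubation: 1 hr, 37 C, 5% CO2. Read: fluorescence 540 ex/590 em, Rose Bengal sodium as red reference.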

[8] = qHTS assay to test for compound auto fluorescence at 535 nm (green) in HepG2 cells (AID 720675)
[9] = qHTS assay to test for compound auto fluorescence at 460 nm (blue) in HEK293 cells (AID 720678)
Outline: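 Blue read-out at excitation 405 nm and emission 460 nm follows overnight compound exposure of HEK293 cells at 37C in 5% CO2. Activity is given as auto fluorescence equivalency to triamterene.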

[10] = qHTS assay to test for compound auto fluorescence at 590 nm (red) in HEK293 cells (AID 720679)
Outline: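 Red channel, Ex/Em 540/590nm; signal expressed as equivalency to Rose Bengal sodium. HEK293, 2,000 cells/well, 10% dialyzed FBS; 23 nL compound pinned after 4-5 hr attachment; overnight 37C/5% CO2 before reading.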

[11] = qHTS assay to test for compound auto fluorescence at 535 nm (green) in HEK293 cells (AID 720680)
[12] = qHTS assay to test for compound auto fluorescence at 460 nm (blue) in HEK293 cell free culture (AID 720681)
Outline: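 Compounds were added to cell-free DMEM with 10% FBS and fluorescence read directly. The blue channel used 405 nm excitation and 460 nm emission, with triamterene as the reference fluorophore.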

[13] = qHTS assay to test for compound auto fluorescence at 535 nm (green) in HEK293 cell free culture (AID 720682)
Outline: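 DMEM + 10% FBS, cell-free; cpd or DMSO pinned in; Ex485/Em535 read; output as fluorescein-equivalent signal.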

[14] = qHTS assay to test for compound auto fluorescence at 590 nm (red) in HEK293 cell free culture (AID 720683)
Outline: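 Cell-free wells of DMEM with 10% FBS received compound, and intrinsic fluorescence was read at excitation/emission 540/590 nm. Values expressed as equivalence to Rose Bengal sodium.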

[15] = qHTS assay to test for compound auto fluorescence at 590 nm (red) in HepG2 cell free culture (AID 720684)
Outline: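 Compounds are added to culture medium (MEM, 10% FBS) lacking cells, then fluorescence is read at excitation 540 nm, emission 590 nm, with Rose Bengal sodium as the equivalency standard.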

[16] = qHTS assay to test for compound auto fluorescence at 460 nm (blue) in HepG2 cell free culture (AID 720685)
Outline: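 Compound (23 nL) or DMSO pinned into cell-free MEM with 10% FBS; blue fluorescence read at 405/460 nm excitation/emission, expressed as auto-fluorescence equivalency to triamterene.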

[17] = qHTS assay to test for compound auto fluorescence at 535 nm (green) in HepG2 cell free culture (AID 720686)
[18] = qHTS assay to test for compound auto fluorescence at 460 nm (blue) in HepG2 cells (AID 720687)
Outline: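 HepG2 cells in MEM with 10% FBS, attached overnight at 37 C, were exposed to compound or DMSO for 1 hr at 37 C, 5% CO2. Blue fluorescence was read at 405/460 nm, with triamterene as reference fluorophore.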

[19] = qHTS assay to identify small molecule antagonists of the glucocorticoid receptor (GR) signaling pathway - cell viability counter screen (AID 720693); further: nearly all actives have a fitted effect of over 55% in size; further: potency means the concentration at half of the fitted maximal effect
[20] = biological target: Glucocorticoid receptor (Homo sapiens) (UniProt P04150); experiment: qHTS assay to identify small molecule agonists of the glucocorticoid receptor (GR) signaling pathway (AID 720691; active means well fitted activation curve with a large enough effect in the signal ratio in the repeat runs, not every such curve was filed as active; the % refers to the signal ratio)
Glucocorticoid receptor (Homo sapiens), sequence (P04150 whole entry, looked up): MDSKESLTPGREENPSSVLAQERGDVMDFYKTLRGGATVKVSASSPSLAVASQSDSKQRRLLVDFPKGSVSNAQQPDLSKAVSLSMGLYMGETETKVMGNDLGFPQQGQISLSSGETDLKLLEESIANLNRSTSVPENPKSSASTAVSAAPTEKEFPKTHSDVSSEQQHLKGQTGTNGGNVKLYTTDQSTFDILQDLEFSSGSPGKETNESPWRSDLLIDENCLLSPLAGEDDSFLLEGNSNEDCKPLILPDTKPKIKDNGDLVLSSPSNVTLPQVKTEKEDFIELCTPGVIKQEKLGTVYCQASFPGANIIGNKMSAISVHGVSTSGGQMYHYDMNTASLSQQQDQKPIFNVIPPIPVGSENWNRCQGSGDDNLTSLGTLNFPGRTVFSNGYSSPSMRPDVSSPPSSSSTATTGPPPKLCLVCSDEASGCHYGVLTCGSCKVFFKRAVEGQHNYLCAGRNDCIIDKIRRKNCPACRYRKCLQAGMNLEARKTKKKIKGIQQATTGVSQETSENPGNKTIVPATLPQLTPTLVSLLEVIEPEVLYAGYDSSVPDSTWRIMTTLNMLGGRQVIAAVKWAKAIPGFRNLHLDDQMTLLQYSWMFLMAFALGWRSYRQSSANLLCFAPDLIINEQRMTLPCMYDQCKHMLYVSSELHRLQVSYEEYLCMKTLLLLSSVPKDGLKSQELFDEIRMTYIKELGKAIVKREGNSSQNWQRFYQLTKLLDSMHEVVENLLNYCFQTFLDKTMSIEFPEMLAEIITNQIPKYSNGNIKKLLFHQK
Outline: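 Reporter read-out: fluorescence intensity following 2 h room-temperature LiveBLAzer B/G FRET substrate loading. Prior step: GR-bla HeLa cells held 4 h, then treated 18 h at 37 C.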

Row | Compound | Potency [1] | outcome [2] | Potency [3] | Potency [4] | Potency [5] | Potency [6] | outcome [7] | outcome [8] | outcome [9] | outcome [10] | outcome [11] | outcome [12] | outcome [13] | outcome [14] | outcome [15] | outcome [16] | outcome [17] | outcome [18] | Potency [19] | outcome [20]
1 | Cc1cc(-c2ccc(N)c(C)c2)ccc1N | inactive | inactive | inactive | inactive | inactive | inactive | inactive | inactive | inactive | inactive | inactive | inactive | inactive | inactive | inactive | inactive | inactive | inactive | inactive | –
2 | C1CCC(NC2CCCCC2)CC1 | inactive | inactive | inactive | inactive | inactive | inactive | inactive | inactive | inactive | inactive | inactive | inactive | inactive | inactive | inactive | inactive | inactive | inactive | inactive | inactive
3 | O=C(O)CC(O)(CC(=O)O)C(=O)O | inactive | inactive | inactive | inactive | inactive | inactive | inactive | inactive | inactive | inactive | inactive | inactive | inactive | inactive | inactive | inactive | inactive | inactive | inactive | –
4 | Nc1ccccc1 | inactive | inactive | inactive | inactive | inactive | inactive | inactive | inactive | inactive | inactive | inactive | inactive | inactive | inactive | inactive | inactive | inactive | inactive | inactive | inactive
5 | O=C(O)C(Cl)Cl | – | inactive | inactive | inactive | inactive | inactive | inactive | inactive | inactive | inactive | inactive | inactive | inactive | inactive | inactive | inactive | inactive | inactive | inactive | inactive
6 | CC(=O)[O][Hg][c]1ccccc1 | 596 nM (active) and 762 nM (active) and 1.22 µM (active) | inactive | 473 nM (active) and 382 nM (active) and 386 nM (active) | 1.68 µM (active) and 606 nM (active) and 1.37 µM (active) | 5.31 µM (active) and 1.21 µM (active) and 2.43 µM (active) | 4.73 µM (active) and 1.08 µM (active) and 1.93 µM (active) | inactive | inactive | inactive | inactive | inactive | inactive | inactive | inactive | inactive | inactive | inactive | inactive | 952 nM (active) and 485 nM (active) and 436 nM (active) | –
7 | O=C(O)c1nc(Cl)ccc1Cl | inactive | inactive | inactive | inactive | inactive | inactive | inactive | inactive | inactive | inactive | inactive | inactive | inactive | inactive | inactive | inactive | inactive | inactive | inactive | inactive
8 | CCCC[N+]1(C)CCCC1 | inactive | inactive | inactive | inactive | inactive | inactive | inactive | inactive | inactive | inactive | inactive | inactive | inactive | inactive | inactive | inactive | inactive | inactive | inactive | –
9 | O=C(O)C(Cl)(Cl)Cl | inactive | inactive | inactive | inactive | inactive | inactive | inactive | inactive | inactive | inactive | inactive | inactive | inactive | inactive | inactive | inactive | inactive | inactive | inactive | –
10 | CCC(=O)C(CC(C)N(C)C)(c1ccccc1)c1ccccc1 (stereo not drawn) | inactive | inactive | inactive | inactive | inactive | inactive | inactive | inactive | inactive | inactive | inactive | inactive | inactive | inactive | inactive | inactive | inactive | inactive | inactive | inactive
11 | CCNc1nc(Cl)nc(NCC)n1 | inactive | inactive | inactive | inactive | inactive | inactive | inactive | inactive | inactive | inactive | inactive | inactive | inactive | inactive | inactive | inactive | inactive | inactive | inactive | inactive
12 | Cc1cc(Cl)ccc1OCC(=O)O | inactive | inactive | inactive | inactive | inactive | inactive | inactive | inactive | inactive | inactive | inactive | inactive | inactive | inactive | inactive | inactive | inactive | inactive | inactive | inactive
13 | O=P1(N(CCCl)CCCl)NCCCO1 (stereo not drawn) | inactive | inactive | inactive | inactive | inactive | inactive | inactive | inactive | inactive | inactive | inactive | inactive | inactive | inactive | inactive | inactive | inactive | inactive | inactive | inactive
14 | O=C(O)COc1ccc(Cl)cc1Cl | inactive | – | inactive | inactive | inactive | inactive | inactive | inactive | inactive | inactive | inactive | inactive | inactive | inactive | inactive | inactive | inactive | inactive | inactive | inactive

Reference: PubChem BioAssay (Tox21)
